Assay outcomes from PubChem.
An excerpt weighted towards active compounds, which were near 1.2% of everything screened.
hERG WT inh – KCNH2 (human, wildtype) channel inhibition; Q12809; U2OS, BacMam KCNH2, thallium flux FluxOr; active compounds read low; activity change, % at 1.84 µM; actives 0.37% (n = 340,000); AID 720551;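 active means maximum activity change below -70%; inconclusive means maximum activity change between -70% and -50%; inactive means maximum activity change above -50%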
Target sequence (Q12809 whole entry, looked up): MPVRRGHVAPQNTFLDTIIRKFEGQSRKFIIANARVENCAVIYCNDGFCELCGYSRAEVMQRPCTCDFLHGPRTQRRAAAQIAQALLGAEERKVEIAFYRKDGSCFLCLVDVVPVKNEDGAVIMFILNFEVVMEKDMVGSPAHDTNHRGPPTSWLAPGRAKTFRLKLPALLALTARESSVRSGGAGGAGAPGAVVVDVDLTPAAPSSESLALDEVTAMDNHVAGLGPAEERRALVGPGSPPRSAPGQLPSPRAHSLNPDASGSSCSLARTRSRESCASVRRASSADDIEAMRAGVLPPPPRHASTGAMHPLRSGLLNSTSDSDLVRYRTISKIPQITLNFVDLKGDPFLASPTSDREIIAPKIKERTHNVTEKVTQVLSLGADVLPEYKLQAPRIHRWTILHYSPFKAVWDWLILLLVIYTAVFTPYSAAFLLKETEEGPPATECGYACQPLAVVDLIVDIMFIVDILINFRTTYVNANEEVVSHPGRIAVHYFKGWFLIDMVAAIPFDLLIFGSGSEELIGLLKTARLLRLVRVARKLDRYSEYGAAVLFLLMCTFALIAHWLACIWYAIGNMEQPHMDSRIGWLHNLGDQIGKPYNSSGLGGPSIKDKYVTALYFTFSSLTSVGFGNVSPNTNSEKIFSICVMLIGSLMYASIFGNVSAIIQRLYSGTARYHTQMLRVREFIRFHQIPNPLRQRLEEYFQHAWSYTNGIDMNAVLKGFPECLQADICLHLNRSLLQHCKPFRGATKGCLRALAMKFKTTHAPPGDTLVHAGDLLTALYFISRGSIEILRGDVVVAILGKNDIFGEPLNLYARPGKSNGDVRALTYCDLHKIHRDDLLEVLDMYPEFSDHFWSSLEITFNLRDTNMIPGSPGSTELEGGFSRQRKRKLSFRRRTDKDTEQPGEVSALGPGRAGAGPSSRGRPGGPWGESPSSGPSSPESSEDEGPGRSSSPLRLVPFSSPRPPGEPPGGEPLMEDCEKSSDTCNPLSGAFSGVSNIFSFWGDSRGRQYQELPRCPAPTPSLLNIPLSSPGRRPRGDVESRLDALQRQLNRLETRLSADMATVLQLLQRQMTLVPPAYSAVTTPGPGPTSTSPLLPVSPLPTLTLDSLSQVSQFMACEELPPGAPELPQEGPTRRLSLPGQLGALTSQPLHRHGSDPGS
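U2OS cells were transduced with wild-type KCNH2 virus (2.03 x 10^8 / mL) for 4 h at room temperature, then cultured overnight at 37 C. Thallium flux was read with FluxOr dye. Rate constants were normalized to DMSO controls.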
KCNH2 3.1 inh – blocks the human KCNH2 3.1 channel isoform. activity change, % (tested at about 1.8 µM). actives 0.95% (n = 340,000). U2OS KCNH2 3.1, thallium flux FluxOr; active compounds read low;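 active means maximum activity change below -70%; inconclusive means maximum activity change from -70% to -50%; inactive means maximum activity change above -50%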;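 further: thallium influx rate constant from kinetic fluorescence after stimulation buffer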
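Measured as rate of thallium-driven FluxOr signal in transduced U2OS cells carrying the 3.1 channel, read kinetically for 2 min upon stimulation; values are rate constants scaled to DMSO control wells.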
Luc counter – counter-screen: inhibitors of Kinase-Glo firefly luciferase; Kinase-Glo luciferase, ATP luminescence, 8 min; Potency, µM (highest dose often 38.3 µM), for inactives: at the highest dose activity change, negative = inhibition, hits mostly inhibitors; actives 0.28% (n = 200,000); active means well fitted inhibition curve with a large enough effect; inconclusive means small, poorly fitted or top-dose-only effect; further: potency means the concentration at half of the fitted maximal effect; nearly all actives have a fitted effect of over 60% in size
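Substrate mix (final 50 mM imidazole pH 7.2, 50 mM KCl, 7 mM MgCl2, 10 uM ATP, 0.01% Tween 20, 0.05% BSA) plus pin-tool compound, then Kinase-Glo detection mix; 8 min ambient, luminescence read.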
Numbers without * were called inactive; ? = inconclusive; . = no result given; [ ] = remark or other dose. On the % scale 0 is the no-effect control and ±100 the full control effect.

SMILES | hERG WT inh | KCNH2 3.1 inh | Luc counter
O=c1[nH]c(-c2ccccc2)nc(-c2ccccc2)c1Cl | -1 | 7 | .
S=c1[nH]cc2cnccn12 | -16 | 0 | .
Cc1ccc(C(=O)N/C(=C/c2cccs2)C(=O)NCCCn2ccnc2)cc1 | -209* | -82* | 1%
COc1cccc(CC(=O)OCC(=O)NC2CCCC2)c1 | 4 | -20 | .
CN(Cc1ccccc1Cl)C(=O)CNC(=O)C12CC3CC(CC(C3)C1)C2 | -9 | 6 | .
CN1C[C@@H]2C(c3ccccc3)C3(c4ccccc4)CC2(C3)[C@H]1c1ccccc1 (some centres not stated) | 6 | -43 | -5%
CC1(c2cccc(Br)c2)NC(=O)N(CC(=O)Nc2cccnc2Cl)C1=O (configuration not stated) | 5 | 16 | .
Cc1cc(N2CCN(c3nc(-c4ccc([N+](=O)[O-])cc4)cs3)CC2)c2ccccc2n1 | -122* | -124* | 0%
O=C(NC(=O)N1CCCCCC1)c1ccccc1 | -17 | 3 | .
N#Cc1ccccc1OCCCN1CCC(Cc2ccccc2)CC1 | -90* | -96* | .
C=CCOc1ccccc1CN1CCC(CO)(CCOc2ccccc2)CC1 | ? | -80* | .
CC(=O)N/C(=C\c1ccccc1)C(=O)OCC(=O)c1c(N)n(C)c(=O)n(C)c1=O | -7 | 3 | .
O=C(CSc1ccc2nnc(-c3ccccn3)n2n1)Nc1ccccc1C(F)(F)F | 3 | 1 | .
O=C(NCCc1ccccc1)c1ccc(-c2ccc(F)cc2)o1 | 7 | 8 | 2%
c1ccc(C[C@H]2CN=C(Nc3ccccc3)N2CC2CCC2)cc1 | -7 | -14 | .
Cn1cc(CN2CCC(n3nccc3NC(=O)CCc3ccccc3)CC2)cn1 | -2 | -10 | .
Cc1ccc(N2CCN(CC(O)COc3ccc([N+](=O)[O-])cc3)CC2)cc1 (configuration not stated) | -88* | -89* | 0%
Cc1ccccc1C(=O)NNC(=O)CCCCC(=O)NNC(=O)c1ccccc1C | 2 | 2 | .
COC(=O)C1CCN(CC(=O)Nc2ccc3c(c2)OCCO3)CC1 | 2 | -15 | .
c1ccc(CN2C3=NCCCN3c3ccccc32)cc1 | 9 | -5 | -2%
N/C(Cc1ccc([N+](=O)[O-])cc1)=N\OC(=O)c1ccccc1Br | 11 | 7 | 1%
CCC(C)(C)n1nnnc1C(c1ccc2ncccc2c1)N1CCN(c2ccc(O)cc2)CC1 (configuration not stated) | 0 | 12 | .
O=C(O)CCC(=O)N1CCc2cc(S(=O)(=O)N3CCN(c4ccc(F)cc4)CC3)ccc21 | -3 | -101* | 2%
O=C(N/N=C\c1ccc(Cl)cc1)C1=NOC2COC3(CCN(c4ccc([N+](=O)[O-])cc4)CC3)OCC12 (configuration not stated) | -38 | -103* | .
CSc1ccc(CN2CCC(CO)(CCOc3ccccc3)CC2)cc1 | -110* | -100* | .
SMILES | hERG WT inh | KCNH2 3.1 inh | Luc counter
CN1C(=O)C(C)(C)c2cc(S(=O)(=O)NCCc3ccc(Cl)cc3)ccc21 | 1 | 11 | .
CC1CC(C)CN(C(=O)COC(=O)/C=C/c2cccc([N+](=O)[O-])c2)C1 (configuration not stated) | 4 | -109* | .
CN1CCN(c2ccc(Cl)cc2NC(=O)c2cccc(S(=O)(=O)N(C)C)c2)CC1 | -14 | 0 | -2%
Clc1ccc(OCCCNCc2ccccc2)c(Br)c1 | 4 | -21 | -2%
CCC1CCCCN1C(=O)CSc1n[nH]c(N)n1 (configuration not stated) | 2 | 0 | .
Cc1ccc(C(=O)ONc2ccc(N=O)cc2)cc1 | 1 | -6 | 13µM*
COC(=O)CSc1nc2c(cnn2-c2ccc(F)cc2)c(=O)[nH]1 | -1 | -6 | .
O=C(O)CCc1nn2c3ccccc3n(Cc3ccccc3F)c2nc1=O | -4 | -2 | -3%
c1ccc2[nH]c(-c3cscn3)nc2c1 | 2 | -16 | -18%
Cc1c(C)c2c(OCC(=O)N[C@@H](Cc3ccccc3)C(=O)O)cc3c(c2oc1=O)CCC(C)(C)O3 | -3 | 2 | .
COc1ccccc1CN1CCN(Cc2ccc3ccccc3c2)CC1 | 4 | -19 | .
Cn1c(CCN2CCN(c3ccccn3)CC2)nc2cc(NS(=O)(=O)c3ccccc3)ccc21 | -28 | -76* | .
CCOC(=O)C1(CCOc2ccccc2)CCN(Cc2cccn2-c2ncccn2)CC1 | -90* | -101* | .
Cc1cccc(NS(=O)(=O)c2cccc(C(=O)NCC3(N4CCCCC4)CCCCC3)c2)c1 | 12 | -48 | .
CCC(C)NC(=O)c1oc2ccc(S(=O)(=O)N3CCC4(CC3)OCCO4)cc2c1C (configuration not stated) | 0 | 3 | .
O=C(Nc1ccc(N2CCCC2)cc1)c1cccc(F)c1 | 7 | -7 | ?
O=C1c2ccccc2C(=O)N1CCc1nc(-c2ccccn2)no1 | 1 | -10 | 2%
Clc1ccc(-c2csc(=Nc3cccnc3)n2CCCn2ccnc2)cc1Cl | 16 | ? | 1%
COc1ccc(/C=N\NC(=O)c2cc(O)c(O)c(O)c2)cc1CN1CCN(c2ccc(F)cc2)CC1 | -6 | -13 | 2%
CCOc1ccc(C(=O)N2CCN(c3cccc(C)c3C)CC2)cc1 | 10 | -74* | -1%
O=C(CN1CCN(c2ccc(F)cc2)CC1)NCc1ccc(Cl)cc1 | 26 | -77* | .
CN(CCC(=O)Nc1ccc2c(c1)OCO2)Cc1ccccc1 | 5 | -1 | 1%
CN(C)Cc1c(C(=O)N/N=C/c2ccc(-c3ccccc3)cc2)nnn1-c1nonc1N | -46 | -93* | .
COc1ccc(S(=O)(=O)N(C)c2ccc(C(=O)NCc3ccccn3)cc2)cc1 | 8 | -2 | .
O=C(NCC(O)c1ccc([N+](=O)[O-])cc1)C(c1ccccc1)c1ccccc1 (configuration not stated) | 3 | -11 | .
SMILES | hERG WT inh | KCNH2 3.1 inh | Luc counter
CCOC(=O)C1(Cc2cccc(OC)c2)CCN(Cc2cc(OC)ccc2OC)CC1 | 20 | ? | 1%
CN(C)c1ccc(/C=C/c2ccc3ccccc3n2)cc1 | -10 | -44 | .
COC(=O)c1cc(S(=O)(=O)NCc2cccs2)c[nH]1 | -244* | 3 | .
O=C(CN1C2=NCCCN2c2ccccc21)c1ccc(Br)s1 | 15 | -86* | 1%
COc1cc(NC(=O)c2cc(-c3ccccc3)on2)cc(OC)c1OC | -4 | 3 | .
O=C(/C=C/c1ccccc1)N1CCN(C(=O)c2ccco2)CC1 | 1 | -96* | -2%
Cc1ccc(C)c(CN2CCC(CNC(=O)Nc3cccc(Cl)c3C)CC2)c1 | 7 | -23 | .
O=C(NC1CCN(Cc2ccccc2)CC1)c1cn(-c2ccccc2)nc1-c1cccnc1 | 30 | -13 | .
CC(C)Oc1cccc(C(=O)C2CCCN(C(=O)c3ccccn3)C2)c1 (configuration not stated) | 15 | -8 | .
COc1ncc(C2=CC(=O)CC(C)(C)C2)cn1 | -5 | -15 | .
CCOc1ccc(NC(=O)c2nccnc2CO)cc1 | 8 | -11 | 7.9µM*
Cc1cc(C)c(OCC(=O)NCC2COc3ccccc3O2)c(C)c1 (configuration not stated) | -20 | -15 | .
Cc1cc(C)c(S(=O)(=O)N2CCCc3ccccc32)c(C)c1 | -7 | -95* | .
CSc1ccc(/C=N/N2CCN(Cc3ccc(Cl)cc3)CC2)cc1 | -19 | 1 | 1%
Cc1ccc(NC(=O)CSc2nn(-c3ccccc3)c(=S)s2)cc1S(=O)(=O)N(C)C | -1 | 5 | 3%
